Values joined by “and” are separate entries in the source; they are usually repeats but may differ in a detail not shown here. Equal values may be shown once. Records with an inconclusive call do not appear. Entries that show only a call come without a potency. Active and inactive are the calls of the source. Calls come from the whole dose curve; as a rule, active = well fitted cell-killing curve with a large enough effect in the repeat runs; inconclusive = weak or mixed curves, or effect the other way; inactive = no such curve, though single readings can be large or run the other way.
Assay: qHTS assay for identifying genotoxic compounds that show differential cytotoxicity against isogenic chicken DT40 cell lines with known DNA damage response pathways - Rev3 mutant cell line (AID 743014); note: nearly all actives have a fitted effect of over 55% in size
Conditions: chicken DT40 Rev3-/- viability, CellTiter-Glo, 40 h; series mostly up to 68.4 µM
Potency is the fitted concentration of half-maximal effect.

Compound	Potency
C[C@]12CC[C@@H]3c4ccc(OS(=O)(=O)O)cc4CC[C@H]3[C@@H]1CCC2=O	inactive
CN1[C@@H]2CC[C@H]1CC(OC(c1ccccc1)c1ccccc1)C2 (some centres undefined)	5.31 µM (active) and 8.41 µM (active) and 4.22 µM (active)
CCCc1ccc(C(=O)O)cc1	inactive
Cc1cccc(C)c1Nc1ncccc1C(=O)O	inactive
O=C1O[C@H]2[C@H](O)[C@@H]1OC(O)[C@H]2O (some centres undefined)	inactive
CC(C)(C)NCC(O)c1ccc(O)c(CO)n1 (centres undefined)	inactive
Nc1nc(=O)n([C@@H]2CS[C@H](CO)O2)cc1F	inactive
NCCCC[C@H](NC(=O)[C@@H]1CCCN1C(=O)[C@@H]1CSSC[C@H](N)C(=O)N[C@@H](Cc2ccccc2)C(=O)N[C@@H](Cc2ccccc2)C(=O)N[C@@H](CCC(N)=O)C(=O)N[C@@H](CC(N)=O)C(=O)N1)C(=O)NCC(N)=O	inactive
CCCCCCCCCCCCCCCC(=O)OC[C@@H](NC(=O)C(Cl)Cl)[C@H](O)c1ccc([N+](=O)[O-])cc1	inactive
N=C(N)c1ccc(OCCCOc2ccc(C(=N)N)cc2Br)c(Br)c1	8.41 µM (active)
N[C@H](CC(=O)O)C(=O)O	inactive
CS(=O)(=O)OCCCNCCCOS(C)(=O)=O	inactive
O=[n+]1ccn([O-])c2ccccc21	inactive
O=C(O)[C@H]1/C(=C/CO)O[C@@H]2CC(=O)N21	inactive
CCC(=O)OCC(=O)[C@@]1(OC(=O)CC)[C@@H](C)C[C@H]2[C@@H]3CCC4=CC(=O)C=C[C@]4(C)[C@@]3(Cl)[C@@H](O)C[C@@]21C	15 µM (active)
COc1ccc(CNCC(O)COc2ccc3[nH]c(=O)ccc3c2)cc1OC (centres undefined)	inactive
O=C(O)C1CCCN1 (centres undefined)	inactive
Cc1cc2nc3c(=O)[nH]c(=O)nc-3n(C[C@H](O)[C@H](O)[C@H](O)COP(=O)(O)OP(=O)(O)OC[C@H]3O[C@@H](n4cnc5c(N)ncnc54)[C@H](O)[C@@H]3O)c2cc1C	inactive
Cc1ccc(C2(O)CCN(CCCC(=O)c3ccc(F)cc3)CC2)cc1	11.9 µM (active)
CC(C(=O)O)c1ccc(C2CCCCC2)c2ccccc12 (centres undefined)	inactive
CO[C@H]1C[C@@H]2CC[C@@H](C)[C@@](O)(O2)C(=O)C(=O)N2CCCC[C@H]2C(=O)O[C@H]([C@H](C)C[C@@H]2CC[C@@H](OCCO)[C@H](OC)C2)CC(=O)[C@H](C)/C=C(\C)[C@@H](O)[C@@H](OC)C(=O)[C@H](C)C[C@H](C)/C=C/C=C/C=C/1C	0.0075 µM (active)
CCCCCCCN(CC)CCCC(O)c1ccc(NS(C)(=O)=O)cc1 (centres undefined)	26.6 µM (active)
CC(C)(C)CC(=O)OCC(=O)[C@@]12OC(C)(C)O[C@@H]1C[C@H]1[C@@H]3CCC4=CC(=O)C=C[C@]4(C)[C@@]3(F)[C@@H](O)C[C@@]12C	inactive
CO/N=C(\C(=O)N[C@@H]1C(=O)N2C(C(=O)O)=CCS[C@H]12)c1csc(N)n1	inactive

From PubChem BioAssay (Tox21)
